Screening results (PubChem BioAssay)
Sampled rows, rich in hits. Any-hit rate of the full collection: about 8.3%.
Gal4-VP16 FLuc: counter-screen for ROR gamma inhibitors: Gal4-VP16 reporter. Drosophila S2 Gal4-VP16 UAS-luciferase, luminescence, 20 h. Potency, µM (titrated, usually from 53.6 µM), for inactives: at the highest dose activity, negative = inhibition, hits mostly inhibitors. 310,000 tested, 3.5% active. AID 2546;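 also: Gal4-VP16 expression switched on by copper sulfate through the metallothionein promoter; potency is read from the fitted curve at half-maximal effect; % is scaled to controls: 0 for no effect and ±100 for the full control effect; nearly all actives have a fitted effect of over 50% in size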
RORgamma inh: ROR gamma (mouse) transcription inhibition | Potency, µM (titrated, usually from 53.6 µM), for the others: at the highest dose activity change, negative = inhibition, usual class: inhibitors | P51450 | 310,000 tested, 5.4% active | Drosophila S2 Gal4-RORgamma UAS-luciferase reporter, 20 h; also: potency is read from the fitted curve at half-maximal effect; % is scaled to controls: 0 for no effect and ±100 for the full control effect; nearly all actives have a fitted effect of over 60% in size
Target sequence (P51450 whole entry, looked up, the tested form may be a part): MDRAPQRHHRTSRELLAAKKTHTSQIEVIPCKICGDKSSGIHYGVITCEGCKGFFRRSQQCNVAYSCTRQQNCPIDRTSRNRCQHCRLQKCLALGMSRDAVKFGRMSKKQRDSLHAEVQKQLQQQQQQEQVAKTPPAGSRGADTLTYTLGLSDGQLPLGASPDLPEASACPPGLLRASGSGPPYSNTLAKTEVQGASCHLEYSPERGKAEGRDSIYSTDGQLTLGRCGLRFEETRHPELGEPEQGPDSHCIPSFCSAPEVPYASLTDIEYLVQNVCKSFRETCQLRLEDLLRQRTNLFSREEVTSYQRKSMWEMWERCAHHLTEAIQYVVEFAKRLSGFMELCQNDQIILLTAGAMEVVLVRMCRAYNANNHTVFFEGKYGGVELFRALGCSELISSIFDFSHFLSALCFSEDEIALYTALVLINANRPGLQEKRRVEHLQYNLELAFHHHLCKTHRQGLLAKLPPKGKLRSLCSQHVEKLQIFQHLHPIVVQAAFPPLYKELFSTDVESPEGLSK
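Using a luciferase readout, inhibitors were identified by reduced reporter activity in Drosophila cells coexpressing a copper-inducible Gal4–ROR gamma fusion and UAS-driven Photinus luciferase, incubated 20 hr after 700 uM copper sulfate.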
Chronic BCR inh: inhibitors of chronic active B-cell receptor signaling. AID 493014. ABC-DLBCL IkBa-CBG/CBR reporter, luminescence ratio, 4 h. 340,000 tested, 0.05% active. Potency, µM (doses to about 46.1 µM), for inactives: top-dose activity change, negative = inhibition, hits mostly inhibitors; active = well fitted inhibition curve with a large enough effect in the signal ratio, with a control signal flat, not every such curve was filed as active; inconclusive = small, poorly fitted or top-dose-only effect, or effect the other way, or a change in a side signal; the % refers to the signal ratio;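 also: potency is read from the fitted curve at half-maximal effect; plate controls were basal doxycycline-induced cells for no effect and cells given 10 µM MG132 for full effect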
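TMD8 human ABC-DLBCL cells with doxycycline-inducible IκBα–green luciferase fusion and unfused red luciferase, in 0.5% FBS medium; compounds up to 46 uM, 4 h at 37C. Green/red luminescence ratio, filter-overlap corrected, fitted to concentration-response curves.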
Giardia kill: kills Giardia lamblia; Giardia lamblia trophozoite viability; activity change, % at 7.66 µM, hits read low; 340,000 tested, 0.15% active; in the data active = activity change below about -80%; inconclusive = between about -30% and that limit;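 also: parasites exposed to compound for two days anaerobically before the ATP read; % is scaled to controls: 0 for no effect and ±100 for the full control effect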
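Viability, read as ATP luminescence: trophozoites at 100 cells/well, compound added, 48 hrs anaerobic at 37 deg C, then 15-30 min room-temperature development before reading.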
SW480 rereplic: induces DNA re-replication in SW480 colon adenocarcinoma cells; SW480 DNA re-replication, Hoechst DNA content imaging, 48 h; Potency, µM (titrated, usually from 46.1 µM), without a hit: at the top dose re-replication activation, hits mostly activators; 340,000 tested, 1.8% active; AID 624297; also: potency is read from the fitted curve at half-maximal effect; % of control where 0% means no effect; nearly all actives have a fitted effect of over 55% in size
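Per well, 250 cells were exposed to pinned compound for 48 hr. Nuclear DNA was visualised with Hoechst (40 min, 37 C) and total object intensity recorded by fluorescence scanning.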
MCF10A rerep: inducers of DNA re-replication in MCF 10A breast cells; Potency, µM (highest dose often 46.1 µM), for the others: top-dose activity, positive = re-replication, usual class: activators; MCF 10A DNA re-replication, Hoechst nuclear intensity, 48 h; 350,000 tested, 2.9% active; AID 624296; also: potency is read from the fitted curve at half-maximal effect; % of control where 0% means no effect; nearly all actives have a fitted effect of over 50% in size
* hit, by the source's call; ? = inconclusive; . = not tested or not shown; [ ] = another dose, or the depositor's remark. Unless noted, calls follow the shape of the dose curve; as a rule, active = well fitted curve in the direction sought with a large enough effect; inconclusive = small, poorly fitted or top-dose-only effect, or another doubt; inactive = no such curve, though single readings can be large; an effect the other way counts as inactive or inconclusive.

SMILES | Gal4-VP16 FLuc | RORgamma inh | Chronic BCR inh | Giardia kill | SW480 rereplic | MCF10A rerep
CCc1ccccc1NC(=O)Cn1nnc(C(=O)NCc2cccc(OC)c2)c1N | 4% | -10% | -8% | 12 | ? | 7.3µM*
CC(C)CC(NS(=O)(=O)c1ccccc1)C(=O)O (stereo not drawn) | 4% | -33% | 0% | -7 | -35% | -184%[0.0737 µM]
COc1ccc([N+](=O)[O-])cc1/C=N/NC(=O)c1nonc1N | 4% | 23% | 0% | -4 | 18µM* | 16µM*
CCN1C(=O)N(c2cccc3ccccc23)C(C)=CC1(C)C | -2% | 23% | -1% | 0 | -2% | 3%
O=[N+]([O-])c1ccc(O)c(CN2CCCCCC2)c1 | 6% | -16% | 3% | -2 | -4% | 1%
CCC(OC(=O)C(NC(=O)c1ccccc1)c1ccccc1)C(=O)Nc1cc(C)on1 (stereo not drawn) | 3% | -11% | 2% | -8 | ? | 5.8µM*
Cc1ccccc1SCC(=O)NNC(=O)c1ccncc1 | . | . | 2% | 14 | -21% | 3%
O=C1C(=O)C(c2cc(O)c(O)c(O)c2)Oc2cc(O)cc(O)c21 (stereo not drawn) | . | . | . | -25 | . | .
CCOC(=O)C1(CCCc2ccccc2)CCN(Cc2nccn2CC)CC1 | ? | 4µM* | 5% | 6 | ? | ?
Cc1ccc(CC(=O)O/N=C(\N)c2ccncc2)cc1 | 5% | 29% | ? | -3 | -13% | 1%
Cc1nc(N2CCN(c3ccccc3O)CC2)c2c(-c3ccccc3)csc2n1 | 2% | ? | ? | 11 | ? | 13µM*
COc1ccc(Cn2c(=S)[nH]c3ccccc32)cc1 | ? | 10µM* | -13% | -8 | 19% | -3%
O=C(CCn1nnnc1CN1CCOCC1)N1CCC(c2ccccc2F)C1 (stereo not drawn) | -1% | -22% | -4% | -9 | 8% | -1%
CN(C)CCCNC(=O)C[C@H]1C[C@H](C(=O)N2CCCCC2)[C@@]2(C)c3[nH]c4cc(CCC(=O)N(C)C)ccc4c3CCN2C1=O | . | . | 0% | 12 | -5% | ?
CC(C)(C)C(=O)Cn1ncc(N2CCCC2)c(Br)c1=O | -15% | -37% | ? | -12 | -1% | 2%
COc1ccc(-n2nnc3c(SCC(=O)Nc4ccc5c(c4)OCCO5)ncnc32)cc1 | ? | 7.9µM* | 3% | . | . | .
CCOCCCN1CN(Cc2ccco2)CNC1=S | -4% | 11µM* | 5% | -20 | 0% | -1%
COc1ccc(CNCCc2ccc(Cl)cc2)cc1OCc1ccccc1 | -25%[10 µM] | ? | ? | 5 | ? | 21%
COc1cccc(CNC(=O)C2CCN(S(=O)(=O)c3cccc4nonc34)CC2)c1 | -18% | -24% | -2% | 6 | -8% | -8%
c1ccc2nc3c(cc2c1)CCCCCC3 | 9% | -3% | 9% | 16 | -4%[9.22 µM] | -3%
Cc1ccc2nc3c(cc2c1)c(NC(=O)c1ccccn1)nn3CC(C)C | 5µM* | 1.8µM* | 11% | 3 | -4% | -2%
Cc1nc(/N=C\c2ccc(N(C)C)cc2)sc1C | . | . | -4% | 13 | 0% | -6%
CN(C)c1ncnc2c1ncn2C1OC(CO)C(O)C1O (stereo not drawn) | -1% | 13% | -15% | -7 | 7.3µM* | ?
Cc1ccc2nc(C(F)(F)F)c(C#N)c(N)c2c1 | -12% | 12% | ? | 20 | ? | 3.3µM*
CC(C)N(CCNC(=O)c1ccc(CS(=O)(=O)c2c(Cl)cccc2Cl)o1)Cc1ccccc1 | 2% | -9% | -7% | -9 | -2% | 3%
SMILES | Gal4-VP16 FLuc | RORgamma inh | Chronic BCR inh | Giardia kill | SW480 rereplic | MCF10A rerep
CCCNc1nc2c(c(=O)n(C)c(=O)n2C)n1Cc1ccc(F)cc1 | ? | 43% | ? | 16 | -16% | 8%
S=C1NC2(CCCC2)Nc2ccccc21 | ? | 0.35µM* | 2% | 0 | -5% | -4%
Fc1ccc(C2CC(c3cccs3)=NN2C(=S)Nc2ccccc2)cc1 (stereo not drawn) | -11% | 7.9µM* | 4% | -17 | -114% | 5%
Cc1cccc(C)c1NC(=O)C1CCCN1S(=O)(=O)c1ccc2c(c1)n(C)c(=O)c(=O)n2C (stereo not drawn) | 0% | -35% | 9% | 12 | -2% | -2%
CC(C)CSc1ccc(S(=O)(=O)NCC(=O)O)cc1[N+](=O)[O-] | -3% | -1% | 2% | -10 | -5% | ?
Cc1cc(C)nc(N/N=C/C2=C(N3CCOCC3)C(=C/c3ccccc3)/CC2)n1 | -20% | -11% | -6% | 10 | 16µM* | 8.2µM*
COc1ccc(NC(=S)N/N=C2/CCCc3c(C)cc(C)cc32)cc1 | ? | 2.8µM* | -1% | 7 | 1% | -4%
Cc1ccc(-c2nn(-c3ccccc3)cc2C(=O)O)o1 | -8% | 25% | 5% | . | . | .
O=P(O)(CCc1ccncc1)CN1CCCCC1 | 2% | 0% | 5% | 3 | ? | 5.8µM*
COc1cc(C(=O)NC2CCCc3c2cnn3-c2ccccc2F)cc(OC)c1OC (stereo not drawn) | 5µM* | -36% | -4% | 16 | -10% | 8%
CCOc1ccccc1C1C(C#N)=C(N)Oc2cc(N)ccc21 (stereo not drawn) | 1% | -13% | 12% | -29 | ? | 23µM*
C[C@H](NC(=O)c1nc[nH]c1C(=O)N[C@H](C)c1ccccc1)C(=O)OCc1ccccc1 | 3% | -5% | ? | 31 | ? | ?
O=c1c2ccccc2c(C=NCc2ccccn2)c(O)n1-c1ccccc1 | -16% | ? | 4% | -29 | 12% | -3%
CCCN(CCC)C(=O)Cn1c(=O)n(-c2ccc(Cl)c(Cl)c2)c(=O)c2c(C)c(C(=O)N(C)C)sc21 | . | . | -1% | . | . | .
Nc1c(C(=O)Nc2ccc(Br)cc2)sc2nc(-c3ccco3)ccc12 | ? | -17% | 11% | -11 | ? | 5.2µM*
O=c1c2ccccc2[nH]c(=S)n1Cc1cccnc1 | ? | ? | 6% | -1 | -2% | -4%
O=C(NC1CCCCC1)N1CCN(S(=O)(=O)c2ccc(F)cc2)CC1 | 15% | -5% | 0% | -8 | -94% | 5%
CCC(CO)n1c(=S)[nH]c2cc(OC)c(OC)cc2c1=O (stereo not drawn) | ? | 11µM* | -5% | 20 | 19% | ?
Nc1cc2cccnc2cc1Cl | . | . | . | -7 | 13% | 0%
